Assay [1] can be described thus: qHTS assay for small molecule agonists of the p53 signaling pathway (AID 651631; calls by dose curve; further: nearly all actives have a fitted effect of over 15% in size; further: potency means the concentration at half of the fitted maximal effect). In short, it runs like this: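 p53RE-bla HCT-116 cells; compounds 16 h, 37 °C; LiveBLAzer B/G FRET substrate 2 h RT; fluorescence intensity read-out, qHTS format.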
Assay [2] is described as follows: qHTS assay for small molecules that induce genotoxicity in human embryonic kidney cells expressing luciferase-tagged ATAD5 (AID 651632). Further: nearly all actives have a fitted effect of over 15% in size. Further: potency means the concentration at half of the fitted maximal effect. The method in brief:
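DMSO vehicle served as the control. HEK293T reporter cells, 16 hr at 37C, then 30 min Amplite at room temperature; ATAD5 induction is measured as luciferase activity.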

A short description of assay [3]: qHTS assay for small molecule agonists of the p53 signaling pathway - cell viability (AID 651633; calls by dose curve;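 further: p53RE-bla HCT reporter cells with a stable beta-lactamase p53 reporter; series mostly up to about 83 µM; nearly all actives have a fitted effect of over 30% in size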). The method in brief:
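p53RE-bla cells were treated with compound for 16 hours at 37 C. Cytotoxicity was then measured as CellTiter-Glo luminescence after 30 min at room temperature.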

The nature of assay [4]: qHTS assay for small molecule disruptors of the mitochondrial membrane potential - cell viability (AID 720634; calls by dose curve; further: nearly all actives have a fitted effect of over 20% in size; further: potency means the concentration at half of the fitted maximal effect). In short, it runs like this: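 Viability of HepG2 cells is scored from ATP content by luminescence; cells are exposed to compound for 1 hr at 37 C and 5% CO2, then dosed with m-MPI dye before the CellTiter-Glo reagent.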
Assay [5] can be described thus: qHTS assay for small molecule disruptors of the mitochondrial membrane potential (AID 720635). Further: potency means the concentration at half of the fitted maximal effect. In short, it runs like this:
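HepG2 cells exposed to compound 1 hr at 37C, then Mito-MPS dye 30 min. Ratio read of aggregate (540/590 nm) versus monomer (490/535 nm) fluorescence.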

A short description of assay [6]: qHTS assay to test for compound auto fluorescence at 590 nm (red) in HepG2 cells (AID 720674). In short, it runs like this: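 HepG2 cells, 2,000 per well in MEM with 10% FBS, attached overnight at 37 C, then got 23 nL compound or DMSO. After 1 hr at 37 C, 5% CO2, red fluorescence was read at 540/590 nm against Rose Bengal sodium as reference.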
Assay [7] in a line: qHTS assay to test for compound auto fluorescence at 535 nm (green) in HepG2 cells (AID 720675).
A short description of assay [8]: qHTS assay to test for compound auto fluorescence at 460 nm (blue) in HEK293 cells (AID 720678). The method in brief:
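HEK293, 2,000 cells/well, 10% dialyzed FBS; attach 4-5 hr 37C; pin compound or DMSO; o/n 37C/5% CO2; fluorescence 405/460 nm; triamterene-equivalent units.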

Assay [9] can be described thus: qHTS assay to test for compound auto fluorescence at 590 nm (red) in HEK293 cells (AID 720679). The method in brief: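 Intensity at 540nm excitation and 590nm emission is reported as Rose Bengal sodium-equivalent autofluorescence. Measurements followed overnight exposure (37C, 5% CO2) of HEK293 cells, 2,000 per well, to 23 nL compound.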
Assay [10] can be described thus: qHTS assay for small molecules that induce genotoxicity in human embryonic kidney cells expressing luciferase-tagged ATAD5 - cell viability (AID 651634; calls by dose curve; further: nearly all actives have a fitted effect of over 25% in size). In short, it runs like this: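 Here HEK293T cells with the ATAD5 luciferase reporter are incubated with test compounds for 15.5 hr, and cytotoxicity is then gauged by measuring protease activity in live cells using fluorescence.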

Results filed as inconclusive are left out. Calls of active or inactive are those of the source. Unless noted, the call rests on the fitted dose curve; in most records, active means well fitted curve in the direction sought with a large enough effect in the repeat runs; inconclusive means weak or mixed curves; inactive means no such curve, though single readings can be large; an effect the other way counts as inactive or inconclusive.

Turning to `O=P(O)(O)OC(CO)CO`, the Potency entry in assay [1], in assay [2], in assay [3], in [4], in [5] and in assay [6] was “inactive” throughout. Further, the Potency result in [7], in assay [8] and in assay [9] was “inactive” each time.
On to `O=[N+]([O-])c1ccc(Oc2ccc(N=C=S)cc2)cc1`, for which the results for the Potency in assay [1] and in assay [5] were 13.3 µM (active) and 5.96 µM (active), respectively. The Potency entry in assay [2], in assay [3], in [10], in assay [6], in assay [7] and in assay [8] was “inactive” throughout. The Potency result in [9] is “inactive”.
For the compound `CC[C@H]1OC(=O)[C@H](C)[C@@H](O[C@H]2C[C@@](C)(OC)[C@@H](O)[C@H](C)O2)[C@H](C)[C@@H](O[C@@H]2O[C@H](C)C[C@H](N(C)C)[C@H]2O)[C@](C)(O)C[C@@H](C)[C@@H]2N[C@@H](COCCOC)O[C@@H]([C@H]2C)[C@]1(C)O`, the Potency result in [1], in [2], in [3], in assay [10], in assay [6] and in assay [7] was “inactive” each time. For the same compound, the Potency entry in [8] and in assay [9] was “inactive” each time.
As for `CC(=O)[C@@]1(O)CC[C@H]2[C@@H]3C=C(Cl)C4=CC(=O)[C@@H]5C[C@@H]5[C@]4(C)[C@H]3CC[C@@]21C`, the Potency entry in assay [1], in assay [2], in [3], in assay [10], in [4] and in [6] was “inactive” throughout. Moreover, the Potency result in assay [7], in assay [8] and in assay [9] was “inactive” in each case.
As for `CCOc1ccc(N=C(C)Nc2ccc(OCC)cc2)cc1`, the Potency entry in [1], in assay [2], in assay [3], in [10], in [5] and in [6] was “inactive” throughout. In addition, the Potency result in [7], in assay [8] and in [9] was “inactive” in each case.
As to `C=CCOc1ccc(CC(=O)O)cc1Cl`, the Potency result in assay [1], in assay [2], in assay [3], in assay [10], in [4] and in assay [6] was “inactive” each time. The Potency result in assay [7], in assay [8] and in assay [9] was “inactive” in each case.
On to `CCCc1ccc(C(=O)O)cc1`, for which the Potency result in [1], in assay [2], in assay [3], in assay [10], in assay [4] and in assay [6] was “inactive” throughout. Besides, the Potency result in assay [7], in assay [8] and in [9] was “inactive” throughout.
As for `CC(C(=O)O)c1ccc(N2Cc3ccccc3C2=O)cc1` (centres undefined), the Potency entry in assay [1], in assay [3], in [10], in assay [6], in [7] and in assay [8] was “inactive” in each case. The Potency result in assay [9] was “inactive”. Besides, the Potency in [2] is 0.596 µM (active).
With `CCCC(=O)O[C@]1(C(=O)COC(C)=O)CC[C@H]2[C@@H]3C[C@H](F)C4=CC(=O)C=C[C@]4(C)[C@@]3(F)[C@@H](O)C[C@@]21C`, the Potency entry in [1], in [2], in assay [3], in [10], in [4] and in assay [6] was “inactive” in each case. Moreover, the Potency entry in [7], in [8] and in assay [9] was “inactive” in each case.
Turning to `CO[C@@]1(NC(=O)C2SC(=C(C(N)=O)C(=O)O)S2)C(=O)N2C(C(=O)O)=C(CSc3nnnn3C)CS[C@@H]21` (some centres undefined), the Potency entry in assay [1], in [2], in [3], in assay [4], in assay [6] and in assay [7] was “inactive” throughout. For the same compound, the Potency result in [8] and in assay [9] was “inactive” in each case.
`CC1(C)S[C@@H]2[C@H](NC(=O)C(C(=O)Oc3ccc4c(c3)CCC4)c3ccccc3)C(=O)N2[C@H]1C(=O)O` (some centres undefined): the Potency entry in [1], in assay [2], in [3], in assay [4], in assay [6] and in assay [7] was “inactive” throughout. Further, the Potency entry in [8] and in assay [9] was “inactive” throughout.
For `CN(CC(=O)N1CCOCC1)Cc1c(Cl)cccc1NC(=O)c1ccccc1`, the Potency entry in assay [1], in [2], in assay [3], in assay [10], in [4] and in assay [6] was “inactive” each time. The Potency entry in assay [7], in assay [8] and in assay [9] was “inactive” each time.
Take `NC[C@@H]1O[C@H](O[C@H]2[C@@H](O)[C@H](O[C@@H]3[C@@H](O)[C@H](N)C[C@H](N)[C@H]3O[C@H]3O[C@H](CO)[C@@H](O)[C@H](O)[C@H]3N)O[C@@H]2CO)[C@H](N)[C@@H](O)[C@@H]1O`: the Potency entry in [1], in assay [2], in assay [3], in assay [4], in assay [5] and in assay [6] was “inactive” in each case. Moreover, the Potency entry in assay [7], in assay [8] and in [9] was “inactive” in each case.
Turning to `CN(C)C=Nc1c(I)cc(I)c(CCC(=O)O)c1I`, the Potency entry in assay [1], in assay [2], in [3], in [10], in assay [6] and in assay [7] was “inactive” throughout. Further, the Potency entry in assay [8] and in assay [9] was “inactive” each time.
`CC(CN(C)C)CN1c2ccccc2S(=O)(=O)c2ccccc21` (centres undefined): the Potency result in [1], in assay [2], in [3], in assay [4], in [5] and in assay [6] was “inactive” throughout. In addition, the Potency result in [7], in [8] and in assay [9] was “inactive” in each case.
In the case of `c1ccc2c(CCC3CCNCC3)c[nH]c2c1`, the Potency entry in [1], in assay [2], in assay [3], in assay [10], in assay [6] and in assay [7] was “inactive” each time. Further, the Potency result in [8] and in [9] was “inactive” throughout.
With `OCC(O)COc1ccc(Cl)cc1` (centres undefined), the Potency result in assay [1], in assay [2], in assay [3], in assay [10], in assay [4] and in assay [6] was “inactive” in each case. Also, the Potency entry in [7], in assay [8] and in [9] was “inactive” each time.
With `CCCCC(=O)O[C@H]1CC[C@H]2[C@@H]3CCc4cc(O)ccc4[C@H]3CC[C@]12C`, the Potency entry in [1], in assay [2], in assay [3], in assay [6], in assay [7] and in [8] was “inactive” each time. Further, the Potency result in assay [9] is “inactive”. The values for the Potency in [4] and in [5] were 29.8 µM (active) and 18.8 µM (active), respectively.
As for `CC(C)(C)C(=O)OCOC(=O)[C@@H]1N2C(=O)[C@@H](N=CN3CCCCCC3)[C@H]2SC1(C)C`, the Potency entry in [1], in [2], in [3], in assay [4], in assay [6] and in assay [7] was “inactive” each time. Further, the Potency result in [8] and in assay [9] was “inactive” throughout.

(Values after PubChem BioAssay (Tox21).)
